16 molecules from PubChem BioAssay (NCATS) can be followed below.

In one experiment the test system is NIH3T3. Nature of the experiment: Cytotoxic Profiling of Annotated Libraries Using Quantitative High-Throughput Screening (AID 1296008). Further: nearly all actives have a fitted effect of over 60% in size. The following applies: Five cell lines viability, CellTiter-Glo ATP luminescence, 48-72 h; max response: stronger effect = lower value. The procedure, abridged:
(§1)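 Cytotoxicity was measured as CellTiter-Glo ATP luminescence, read after 10 min at room temperature. Compound treatment of the cells lasted 48 or 72 hr at 37 degrees Celsius in a qHTS format.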

A further experiment has as its system MCC-13. Nature of the experiment: qHTS assay to identify novel small-molecules to repurpose for Merkel cell carcinoma treatment (AID 1296009). Further: nearly all actives have a fitted effect of over 60% in size. Particulars: MCC and control cell lines, CellTiter-Glo viability, 72 h; series mostly up to 46 µM. The procedure, abridged:
(§2)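 After compound transfer in DMSO, plates were kept 72 hr at 37 degree celsius. Luminescent ATP signal from CellTiter-Glo served as viability measure, normalized against DMSO and no-cell controls.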

The next experiment concerns MCC-26. The description is as above. The following applies: MCC and control cell lines, CellTiter-Glo viability, 72 h; series mostly up to 46 µM. The procedure, abridged:
as §2

The subject of another experiment is MKL-1. The description is as above. The following applies: MCC and control cell lines, CellTiter-Glo viability, 72 h; series mostly up to 46 µM. The procedure, abridged:
as §2

The next experiment has as its system C33A. In words: Primary qHTS to identify gynecologic anti-cancer compounds using libraries of approved drugs and bioactive compounds (AID 1345084). Further: nearly all actives have a fitted effect of over 55% in size. Particulars: Gynecologic cancer cell panel viability, ATPlite luminescence, 48 h; series mostly up to 57.5 µM. The essentials: (§3)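 Cell viability after 48 h drug treatment, ATPlite luminescence readout; five doses.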

A further experiment has as its system CAOV3. The description is as above. Particulars: Gynecologic cancer cell panel viability, ATPlite luminescence, 48 h; series mostly up to 57.5 µM. The essentials:
as §3

The next experiment relates to CASKI. The experiment is described as above. Particulars: Gynecologic cancer cell panel viability, ATPlite luminescence, 48 h; series mostly up to 57.5 µM. The procedure, abridged: as §3
The test system of the next experiment is HeLa. The experiment is described as above. The following applies: Gynecologic cancer cell panel viability, ATPlite luminescence, 48 h; series mostly up to 57.5 µM. The essentials:
as §3

Experiment [1] has as its system Hek293T. The experiment is described as above. The following applies: Gynecologic cancer cell panel viability, ATPlite luminescence, 48 h, control line for the selectivity index; series mostly up to 57.5 µM. The essentials:
as §3

In a further experiment the test system is JEG-3. The experiment is described as above. The following applies: Gynecologic cancer cell panel viability, ATPlite luminescence, 48 h; series mostly up to 57.5 µM. The procedure, abridged: as §3
Another experiment has as its system OV90. Described as above. The following applies: Gynecologic cancer cell panel viability, ATPlite luminescence, 48 h; series mostly up to 57.5 µM. The essentials: as §3
The test system of the next experiment is MKL-2. Nature of the experiment: qHTS assay to identify novel small-molecules to repurpose for Merkel cell carcinoma treatment (AID 1296009). Further: nearly all actives have a fitted effect of over 60% in size. The following applies: MCC and control cell lines, CellTiter-Glo viability, 72 h; series mostly up to 46 µM. The essentials: as §2
The next experiment concerns UISO. Described as above. The following applies: MCC and control cell lines, CellTiter-Glo viability, 72 h; series mostly up to 46 µM. The procedure, abridged:
as §2

In a further experiment the test system is WaGa. The description is as above. Particulars: MCC and control cell lines, CellTiter-Glo viability, 72 h; series mostly up to 46 µM. The procedure, abridged: as §2
Another experiment deals with Es-2. Nature of the experiment: Primary qHTS to identify gynecologic anti-cancer compounds using libraries of approved drugs and bioactive compounds (AID 1345084). Further: nearly all actives have a fitted effect of over 55% in size. The following applies: Gynecologic cancer cell panel viability, ATPlite luminescence, 48 h; series mostly up to 57.5 µM. The procedure, abridged:
as §3

A further experiment deals with KB-3-1. Nature of the experiment: Cytotoxic Profiling of Annotated Libraries Using Quantitative High-Throughput Screening (AID 1296008). Further: nearly all actives have a fitted effect of over 60% in size. Particulars: Five cell lines viability, CellTiter-Glo ATP luminescence, 48-72 h; max response: stronger effect = lower value. The essentials:
as §1

The subject of experiment [2] is HEK293T. Nature of the experiment: qHTS assay to identify novel small-molecules to repurpose for Merkel cell carcinoma treatment (AID 1296009). Further: nearly all actives have a fitted effect of over 60% in size. The following applies: MCC and control cell lines, CellTiter-Glo viability, 72 h; at 44.8 µM (top of the series) unless noted. The procedure, abridged: as §2

Results filed as inconclusive are left out. Unmarked numbers belong to inactive results. Active and inactive are the calls of the source. The call rests on the fitted dose curve; in most records, active means well fitted curve in the direction sought with a large enough effect; inconclusive means small, poorly fitted or top-dose-only effect, or another doubt; inactive means no such curve, though single readings can be large; an effect the other way counts as inactive or inconclusive. Where a SMILES comes first, the peptide text is derived from it. [ ]: non-standard residue; d: D form. pGlu = O=C1CC[C@@H](C(=O)O)N1
On the % scale 0 is the no-effect control and ±100 the full control effect; potency means the concentration at half of the fitted maximal effect.

For the molecule `Cc1cccc(N(C)C(=S)Oc2ccc3c(c2)C2CCC3C2)c1` (stereo not given), the max response in the experiment on NIH3T3 is -24.5%. Also, the Potency entry with MCC-13, in the experiment with MCC-26, in the experiment with MKL-1, in the experiment with C33A, in the experiment on CAOV3 and with CASKI was “inactive” throughout. The Potency entry in the experiment with HeLa, with Hek293T [1] and in the experiment with JEG-3 was “inactive” each time. Moreover, the Potency in the experiment on OV90 is 35.5 µM (active).

For the molecule `C[C@@H]1C[C@H]2[C@@H]3CCC4=CC(=O)C=C[C@]4(C)[C@@]3(F)[C@@H](O)C[C@]2(C)[C@@]1(O)C(=O)COC(=O)c1ccncc1`, the max response with NIH3T3 was -6.36%. Further, the Potency result in the experiment with MCC-13, in the experiment with MCC-26, with MKL-1, in the experiment with MKL-2, in the experiment on UISO and with WaGa was “inactive” each time. The Potency entry with C33A, in the experiment with CAOV3, with CASKI, in the experiment on Es-2, in the experiment with HeLa and in the experiment with Hek293T [1] was “inactive” in each case. Besides, the Potency result with JEG-3 and with OV90 was “inactive” in each case.

In the case of `COCCc1ccc(OCC2CO2)cc1` (stereo not given), in the experiment on NIH3T3, the max response was -4.27%. Further, the Potency entry in the experiment on MCC-13, in the experiment on MCC-26, in the experiment with MKL-1, in the experiment on MKL-2, with UISO and in the experiment on WaGa was “inactive” throughout. In addition, the Potency result with C33A, with CAOV3, in the experiment with CASKI, with Es-2, in the experiment on HeLa and in the experiment on Hek293T [1] was “inactive” throughout. Further, the Potency result with JEG-3 and in the experiment on OV90 was “inactive” each time.

Consider `CC(C)(C)c1ccc(O)c(O)c1`, for which the max response with KB-3-1 is -6.07%. For the same molecule, the Potency in the experiment with MKL-1 is 6.86 µM (active); in the experiment with MKL-2, 6.11 µM (active); with UISO it was 15.4 µM (active); with WaGa, 10.9 µM (active); with OV90 it was 35.5 µM (active).

As for `CC(=O)Oc1ccc(C2(c3ccc(OC(C)=O)cc3)Oc3ccccc3NC2=O)cc1`, in the experiment on KB-3-1, the Potency is 18.4 µM (active). The Potency entry in the experiment with MKL-1, with MKL-2 and in the experiment with C33A was “inactive” in each case.

As for `Cc1c(C)c2c(c(C)c1OC(=O)CCC(=O)OCCO)CC[C@@](C)(CCC[C@H](C)CCC[C@H](C)CCCC(C)C)O2`, the results for the max response in the experiment on KB-3-1 and with NIH3T3 were -31.1% and -19.3%, respectively. In addition, the Potency result with MCC-13, with MCC-26, in the experiment on MKL-1, in the experiment with MKL-2, in the experiment with UISO and in the experiment on WaGa was “inactive” throughout.

Regarding `O=[N+]([O-])c1ccc(O)c2ncccc12`, the Potency in the experiment on NIH3T3 is 15 µM (active); with MCC-13, 11.9 µM (active); in the experiment on MCC-26, 13.3 µM (active); with MKL-1, 3.76 µM (active); in the experiment on MKL-2, 2.66 µM (active); in the experiment on UISO, 7.5 µM (active). The results for the Potency with WaGa and in the experiment on C33A were 7.5 µM (active) and 15.8 µM (active), respectively. Further, the Potency entry in the experiment with HeLa and in the experiment on JEG-3 was “inactive” throughout.

For `CN1CCCN(C(c2ccccc2)c2ccc(Cl)cc2)CC1` (stereo not given), the max response in the experiment with KB-3-1 was 0.505%. For the same molecule, the Potency entry in the experiment on MCC-26, in the experiment with C33A, in the experiment on CAOV3, with Es-2, in the experiment on HeLa and in the experiment on JEG-3 was “inactive” in each case.

As to `Cc1cc(C(C)(C)C)c(O)c(C(C)(C)C)c1`, the max response in the experiment on KB-3-1 was -9.85%. Also, the Potency result with MCC-13, with MCC-26, in the experiment on MKL-1, with MKL-2, with UISO and with WaGa was “inactive” each time. The Potency result with C33A, with CASKI, with Es-2, with HeLa, in the experiment on Hek293T [1] and in the experiment with JEG-3 was “inactive” throughout. In addition, the Potency entry in the experiment on OV90 is “inactive”.

Regarding `CCN1CCCC1CN` (stereo not given), in the experiment with NIH3T3, the max response is -1.87%. In addition, in the experiment with HEK293T [2], the molecule was classed as inactive. Further, the Potency result with MCC-13, with MCC-26, in the experiment on MKL-1, in the experiment with MKL-2, in the experiment with UISO and in the experiment on WaGa was “inactive” in each case. Moreover, the Potency result with C33A, with CAOV3, with CASKI, in the experiment with Es-2, in the experiment on HeLa and in the experiment with Hek293T [1] was “inactive” throughout. Also, the Potency entry in the experiment on JEG-3 and in the experiment with OV90 was “inactive” in each case.

For the molecule `CCOC(=O)[C@H](CCc1ccccc1)N[C@@H](C)C(=O)N(CC(=O)O)C1Cc2ccccc2C1`, the max response in the experiment on KB-3-1 is -12.3%. Moreover, the Potency result in the experiment on MCC-13, in the experiment on MCC-26, in the experiment with MKL-1, with MKL-2, in the experiment with UISO and with WaGa was “inactive” each time. The Potency result in the experiment with C33A, with CAOV3, in the experiment on CASKI, with Es-2, in the experiment on HeLa and in the experiment with Hek293T [1] was “inactive” in each case. For the same molecule, the Potency entry in the experiment on JEG-3 and in the experiment on OV90 was “inactive” each time.

`O=C1NC(c2cccc([N+](=O)[O-])c2)=CCN1c1ccccc1O`: in the experiment on KB-3-1, the max response was -1.53%. The Potency entry in the experiment with C33A, in the experiment on CAOV3, in the experiment with Es-2, with HeLa and in the experiment on OV90 was “inactive” each time.

As to `c1ccc2occc2c1`, the max response in the experiment with KB-3-1 is -9.71%; with NIH3T3 it was -3.85%. Besides, the Potency result with MCC-13, in the experiment with MCC-26, with MKL-1, in the experiment on MKL-2, with UISO and in the experiment with WaGa was “inactive” in each case. Also, the Potency result in the experiment with C33A, in the experiment on CAOV3, in the experiment with CASKI, in the experiment with Es-2, with HeLa and with Hek293T [1] was “inactive” throughout. Also, the Potency result with JEG-3 and in the experiment on OV90 was “inactive” throughout.

As for `CCNC(=O)[C@@H]1CCCN1C(=O)[C@H](CCCN=C(N)N)NC(=O)[C@H](CC(C)C)NC(=O)CNC(=O)[C@H](Cc1ccc(O)cc1)NC(=O)[C@H](CO)NC(=O)[C@H](Cc1c[nH]c2ccccc12)NC(=O)[C@H](Cc1cnc[nH]1)NC(=O)[C@@H]1CCC(=O)N1` ([pGlu]HWSYGLRP-NHEt), in the experiment with NIH3T3, the max response is -1.57%. Further, the Potency entry in the experiment on MCC-13, with MCC-26, in the experiment on MKL-1, with UISO, in the experiment on WaGa and in the experiment on C33A was “inactive” in each case. Besides, the Potency result in the experiment with CAOV3, in the experiment with CASKI, with Es-2, in the experiment on HeLa, in the experiment on Hek293T [1] and in the experiment on JEG-3 was “inactive” in each case. For the same molecule, the Potency entry with OV90 was “inactive”.

`Cc1ncc([N+](=O)[O-])n1C`: the max response in the experiment with NIH3T3 is -19.7%. For the same molecule, in the experiment on HEK293T [2], the molecule was classed as inactive. Moreover, the Potency entry with MCC-13, with MCC-26, in the experiment with MKL-1, with MKL-2, in the experiment with UISO and in the experiment with WaGa was “inactive” each time. Moreover, the Potency result with C33A, in the experiment with CAOV3, with CASKI, in the experiment on Es-2, in the experiment with HeLa and with Hek293T [1] was “inactive” each time. Moreover, the Potency result with JEG-3 and in the experiment with OV90 was “inactive” each time.

On to `Nc1ccc(O)cc1`, for which the Potency entry with C33A, in the experiment with CAOV3, in the experiment on CASKI, with Es-2, in the experiment on Hek293T [1] and in the experiment on JEG-3 was “inactive” in each case. Further, the Potency result in the experiment on OV90 was “inactive”.
